Reference: PubChem BioAssay AID999 (SRMLSC, 2007)
A number with no mark means an inactive call. Calls of active or inactive are those of the source.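 Rule for the calls: active = viability at or below 21.59%, 3 SD under the median of tested compounds; inactive = the rest.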

Assay: viability loss in PTEN-deleted cells – cell-based, validation, diverse DP compound set (AID 999);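 note: 100% = median luminescence of untreated cell control wells and 0% = no signal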
Conditions: HCT116 PTEN-null viability, CellTiter-Glo, 60 h; at 10 µM; active compounds read low

**Q.** Which viability does the source give for `CC(C)=CCC/C(C)=C/COc1ccc2ccc(=O)oc2c1` here?
**A.** Its viability is 91.9%.

**Q.** For `CCC(C)CCCCC(=O)N[C@@H](CCN)C(=O)N[C@H](C(=O)N[C@@H](CCN)C(=O)N[C@H]1CCNC(=O)C([C@@H](C)O)NC(=O)[C@@H](CCN)NC(=O)[C@H](CCN)NC(=O)[C@H](CC(C)C)NC(=O)[C@@H](CC(C)C)NC(=O)[C@H](CCN)NC1=O)[C@@H](C)O` (stereo not given in full), which viability is on record?
**A.** Its viability is 96%.

**Q.** For `C[C@@H]1C(=O)O[C@@H]2CC34C5CC(C(C)(C)C)[C@]36C(O)C(=O)O[C@@H]6O[C@@]4(C(=O)O5)[C@@]12O` (stereo not given in full), which viability is on record?
**A.** Its viability is 53.4%.

**Q.** Which viability does the source give for `C=CCc1ccc(O)c(-c2cc(CC=C)ccc2O)c1` here?
**A.** The viability was 98.7%.

**Q.** Which viability does the source give for `CC1(C)CCC[C@@](C)([C@H]2CC[C@]3(C)[C@@H]2[C@H](O)C[C@@H]2[C@@]4(C)CC[C@H](O)C(C)(C)[C@@H]4[C@@H](O)C[C@]23C)O1` here?
**A.** Its viability is 100%.

**Q.** With `C/C=C1/C2C=C(C)CC1(N)c1ccc(=O)[nH]c1C2` (stereo not given) as the compound, how does the viability read?
**A.** Its viability is 93.8%.

**Q.** With `CC[n+]1c(-c2ccccc2)c2cc(N)ccc2c2ccc(N)cc21` as the compound, how does the viability read?
**A.** Its viability is 20.1% (active).

**Q.** Which viability does the source give for `CC1(C)[C@@H](O[C@H]2O[C@H](C(=O)O)[C@@H](O)[C@H](O)[C@H]2O[C@@H]2O[C@H](C(=O)O)[C@@H](O)[C@H](O)[C@H]2O)CC[C@]2(C)[C@H]3C(=O)C=C4[C@@H]5C[C@@](C)(C(=O)O)CC[C@]5(C)CC[C@@]4(C)[C@]3(C)CC[C@@H]12` here?
**A.** Its viability is 103%.

**Q.** Which viability does the source give for `CC1(C)OC2CC(=O)OCC23C1CC(=O)C1(C)C3CC[C@@]2(C)[C@H](c3ccoc3)OC(=O)C3OC312` (stereo not given in full) here?
**A.** Its viability is 97.3%.

**Q.** For `COc1ccc2nc(S(=O)Cc3ncc(C)c(OC)c3C)[nH]c2c1` (stereo not given), which viability is on record?
**A.** The viability was 92.7%.

**Q.** Which viability does the source give for `COc1ccc(CCN2CCC(Nc3nc4ccccc4n3Cc3ccc(F)cc3)CC2)cc1` here?
**A.** The viability was 16.6% (active).

**Q.** With `CC[C@@]1([C@@H]2O[C@@H]([C@H]3O[C@@](O)(CO)[C@H](C)C[C@@H]3C)C[C@@H]2C)CC[C@H]([C@]2(C)CC[C@]3(C[C@H](O)[C@@H](C)[C@@H]([C@@H](C)[C@@H](OC)C(C)C(=O)O)O3)O2)O1` (stereo not given in full) as the compound, how does the viability read?
**A.** The viability was 63.5%.

**Q.** With `CCOC(=O)c1ncn2c1CN(C)C(=O)c1cc(F)ccc1-2` as the compound, how does the viability read?
**A.** The viability was 95.3%.

**Q.** Which viability does the source give for `CC(C)C[C@H]1C(=O)N2CCC[C@H]2[C@]2(O)O[C@](NC(=O)[C@@H]3C=C4c5cccc6[nH]c(Br)c(c56)C[C@H]4N(C)C3)(C(C)C)C(=O)N12` here?
**A.** The viability was 76.4%.

**Q.** For `O=c1c2ccccc2nc2n1CCc1c-2[nH]c2ccccc12`, which viability is on record?
**A.** The viability was 93.4%.

**Q.** With `CC1(COc2ccc(CC3SC(=O)NC3=O)cc2)CCCCC1` (stereo not given) as the compound, how does the viability read?
**A.** Its viability is 95.3%.

**Q.** Which viability does the source give for `CCC[C@@H]1C[C@@H](C(=O)NC(C(C)Cl)[C@H]2O[C@H](SC)[C@H](O)[C@@H](O)[C@H]2O)N(C)C1` (stereo not given in full) here?
**A.** The viability was 100%.

**Q.** For `CC(C)=CCC[C@](C)(O[C@@H]1O[C@H](CO)[C@@H](O)[C@H](O)[C@H]1O)[C@H]1CC[C@]2(C)[C@@H]1[C@H](O)C[C@@H]1[C@@]3(C)CC[C@H](O[C@@H]4O[C@H](CO)[C@@H](O)[C@H](O)[C@H]4O[C@@H]4O[C@H](CO)[C@@H](O)[C@H](O)[C@H]4O)C(C)(C)[C@@H]3[C@@H](O)C[C@]12C`, which viability is on record?
**A.** The viability was 92%.

**Q.** Which viability does the source give for `Nc1c2c(nc3ccccc13)CCCC2` here?
**A.** The viability was 107%.

**Q.** With `NCCNS(=O)(=O)c1cccc2c(Cl)cccc12` as the compound, how does the viability read?
**A.** The viability was 94.3%.

**Q.** With `c1ccc2nc3ccccc3cc2c1` as the compound, how does the viability read?
**A.** Its viability is 99.8%.

**Q.** With `C=C(C)C1CC=C(C)C(O)C1` (stereo not given) as the compound, how does the viability read?
**A.** Its viability is 89.2%.

**Q.** With `Cc1cc2c(C(C)C)c(O)c(O)c(C=O)c2c(O)c1-c1c(C)cc2c(C(C)C)c(O)c(O)c(C=O)c2c1O` as the compound, how does the viability read?
**A.** Its viability is 13% (active).

**Q.** For `C/C(=C\CNc1ncnc2c1ncn2[C@@H]1O[C@H](CO)[C@@H](O)[C@H]1O)CO`, which viability is on record?
**A.** The viability was 91.5%.

**Q.** Which viability does the source give for `C[C@]12CCC(=O)C=C1CC[C@@H]1[C@@H]2[C@@H](O)C[C@@]2(C)[C@H]1CC[C@]2(O)C(=O)CO` here?
**A.** The viability was 99.2%.

**Q.** For `CCC(C)C(O)C(C)C(=O)C(C)/C=C(\C)CC(C)C1OC(=O)C1CC` (stereo not given), which viability is on record?
**A.** The viability was 97.1%.

**Q.** For `COc1ccc2cc3[n+](cc2c1OC)CCc1cc2c(cc1-3)OCO2`, which viability is on record?
**A.** Its viability is 82.9%.

**Q.** Which viability does the source give for `COc1cccc2c1C(=O)c1c(O)c3c(c(O)c1C2=O)C[C@@](O)(C(=O)CO)C[C@@H]3OC1C[C@@H](N)[C@H](O)[C@H](C)O1` (stereo not given in full) here?
**A.** Its viability is 27.7%.

**Q.** Which viability does the source give for `O=C(O)c1ccccc1O` here?
**A.** The viability was 98.7%.

**Q.** With `O=c1c(O)c(-c2ccc(O)c(O)c2)oc2cc(O)cc(O)c12` as the compound, how does the viability read?
**A.** The viability was 72.4%.
